Assay outcomes from PubChem BioAssay.
This excerpt belongs to a sample that is enriched for hits.
TbREL1 inh: TbREL1 inhibition, primary screen; P86926; TbREL1 RNA ligation, FRET fluorescence; inhibition, % at 9.66 µM; actives 0.49% (n = 89,000); AID 1117264;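 active = inhibition above the mean inhibition across all screened compounds plus 3 SD, cut at about 11% in these data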;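 note: 0% = plate median of test wells and 100% = NSC42067 control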
Target sequence (P86926 whole entry, looked up): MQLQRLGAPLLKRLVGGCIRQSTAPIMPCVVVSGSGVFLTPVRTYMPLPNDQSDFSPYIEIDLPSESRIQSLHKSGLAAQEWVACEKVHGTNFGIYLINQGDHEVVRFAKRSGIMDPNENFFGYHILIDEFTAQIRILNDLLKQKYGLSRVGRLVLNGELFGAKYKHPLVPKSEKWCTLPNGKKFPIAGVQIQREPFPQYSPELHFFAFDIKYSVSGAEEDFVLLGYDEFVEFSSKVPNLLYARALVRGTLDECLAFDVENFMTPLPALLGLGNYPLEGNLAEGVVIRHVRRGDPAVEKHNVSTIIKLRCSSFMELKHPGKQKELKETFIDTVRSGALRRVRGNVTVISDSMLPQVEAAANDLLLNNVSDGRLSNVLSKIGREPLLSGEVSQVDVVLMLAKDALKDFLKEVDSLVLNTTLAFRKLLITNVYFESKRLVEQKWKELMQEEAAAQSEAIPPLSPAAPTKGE
TbREL1 confirm: TbREL1 inhibition, confirmation; actives 37% (n = 390); shares compounds with TbREL1 inh; TbREL1 RNA ligation, FRET fluorescence; inhibition, % at 9.66 µM;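 active = mean inhibition across replicates above a set limit taken from the earlier primary screen, cut at about 11% in these data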;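 note: 0% = REL1 with substrate and DMSO and 100% = REL1 plus control inhibitor NSC42067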
Starred values were filed as active, the others as inactive.

SMILES | TbREL1 inh | others
COC(=O)[C@]12C[C@H](CC(=O)NCc3ccc(C)o3)C(=O)N(Cc3cccc4ccccc34)C1=C[C@H](COCc1ccccc1)O[C@@H]2C | -7
CCC(=O)c1ccc(OC(=O)c2cnccn2)cc1 | 17* | TbREL1 confirm=3
COC(=O)C1=C(C)N(Cc2ccc(F)cc2)C(=S)NC1c1ccc(F)cc1 (stereo not given) | -1
CCOC(=O)Cc1nnc(NC(=O)COc2ccc(C)cc2)s1 | 0
CC1CCN(C2CCN(S(=O)(=O)c3ccc(C(F)(F)F)cc3)CC2)CC1 | 24* | TbREL1 confirm=0
COc1ccccc1NC(=O)c1cccs1 | 2
COC(=O)C1=C(C)N(Cc2ccc(Br)cc2)C(=S)NC1c1ccc(F)cc1 (stereo not given) | 2
CN(Cc1ccco1)C(=O)CN1C(=O)C2(OCCCO2)c2ccccc21 | 3
O=C(O)c1ccc(CSc2nnc(-c3ccncc3)n2-c2ccc(Br)cc2)cc1 | 9
O=C(NCC(c1ccccc1)c1ccccc1)[C@H](Cc1ccccc1)NC1(C(=O)NC2CCCCC2)CCOCC1 | 4
Nc1ccn([C@@H]2O[C@H](C(=O)N[C@H](Cc3ccccc3)C(=O)NCc3cccc4c3OCO4)[C@@H](O)[C@H]2O)c(=O)n1 | -1
Cc1cc(C)n(CCC(=O)N/N=C/c2ccc(Cl)c([N+](=O)[O-])c2)n1 | -3
Cc1ccc(NC(=S)NNC(=O)CSc2nnc(-c3ccc(C)cc3)n2C2CCCCC2)cc1 | -6
Cc1ccc(CNC(=O)O[C@H]2CC[C@@]34CCCN3C(=O)CCC[C@H]4C2)cc1 | -6
Cc1cc(-c2n[nH]c(=S)n2N=Cc2c3ccccc3cc3ccccc23)n[nH]1 | -2
O=C(NCC(c1ccccc1)c1ccccc1)[C@H](Cc1c[nH]c2ccccc12)NC1(C(=O)NC2CCCCC2)CCN(Cc2ccccc2)CC1 | -4
Cc1c(C(=O)NCc2ccccc2C(F)(F)F)sc(=O)n1Cc1cccc(C(F)(F)F)c1 | 2
COC(=O)c1cc(C)oc1C | 0
O=C(C1CCN(c2ncnc3c2sc2cccc(F)c23)CC1)N1CCN(Cc2ccc(F)cc2)CC1 | -5
CCCN(CC1CC1)C(=O)CSc1nnc(-c2ccncc2)n1-c1ccc(OC)cc1 | -4
O=C(OCCOc1ccc(Br)cc1)c1cnccn1 | -2
CC(C)[C@H]1/C(=C/C2CC2)N2C(=O)C[C@H](c3cccc(C(F)(F)F)c3)N=C2N1Cc1ccc2c(c1)OCO2 | 4
Oc1ccc(CNc2ccc(C(F)(F)F)cc2F)c2cccnc12 | 13* | TbREL1 confirm=-3
O=C(NCc1ccc(Cl)cc1)C1CCCN(c2ncccn2)C1 (stereo not given) | -1
O=c1/c(=C/c2ccco2)sc2n1CN(c1ccccc1)CN=2 | 4
SMILES | TbREL1 inh | others
COC(=O)C1=C(C)N(Cc2ccc(Cl)cc2)C(=S)NC1c1ccccc1 (stereo not given) | 1
COC(=O)C1=C(C)N(Cc2cccc(C(F)(F)F)c2)C(=NCc2ccccc2C(F)(F)F)NC1c1cccc(F)c1 (stereo not given) | 15* | TbREL1 confirm=22*
COC(=O)C[C@@H]1CC[C@@H]2[C@H](COc3ccc(NC(=O)c4ccc5c(c4)OCO5)cc3C(=O)N2C)O1 | -2
COc1ccccc1N(Cc1ccccc1)S(=O)(=O)c1cccc(C(=O)NC2CC(C)(C)NC(C)(C)C2)c1 | 11* | TbREL1 confirm=14*
CCCC(C(=O)NCc1ccco1)N(CC1CCCO1)C(=O)CNS(=O)(=O)c1ccc(F)cc1 (stereo not given) | -2
Cc1ccccc1CN[C@@H]1CC[C@@]23CCCN2C(=O)CCC[C@H]3C1 | 11
COc1ccc(-c2nc(SC)n(S(=O)(=O)c3ccccc3)n2)cc1 | 2
CSc1ccccc1NC(=O)c1cccs1 | 5
COC(=O)C1=C(C)N(Cc2ccccc2)C(=NCc2cc(OC)c(OC)c(OC)c2)N[C@H]1CCc1ccccc1 | 3
Nc1[nH]c(C(=O)c2ccccc2)c(-c2cccc3ccccc23)c1C(=O)c1c(-c2ccccc2)[nH]c2ccccc12 | -1
CC1CN(CC(O)COC(c2ccccc2)c2ccccc2)CC(C)O1 (stereo not given) | 5
CCCCn1nnnc1C1c2ccccc2OCC(=O)N1Cc1ccc2c(c1)OCO2 (stereo not given) | 1
Cc1ccc(Cn2cc(COC(=O)NCCc3c[nH]c4ccccc34)nn2)cc1 | -4
COC(=O)[C@]12C[C@H](CC(=O)NCc3cccs3)C(=O)N(Cc3cccc4ccccc34)C1=C[C@H](C(C)C)O[C@@H]2C1CC1 | 1
CCCC1CCC2(CC1)CCC2OC(=O)Nc1cccc(C(F)(F)F)c1 (stereo not given) | 12* | TbREL1 confirm=8
COC(=O)c1ccc(Cn2ccc3ccc(-c4ccc5ccn(C(=O)c6cccc(OC)c6)c5c4)cc32)cc1 | 0
